Here are results for twelve compounds from PubChem BioAssay (NCI).

Some test systems named below: HCT-15 colon; HT29 colon; SNB-75 CNS; SNB-19 CNS; U251 CNS; PC-3 prostate; SK-MEL-5 melanoma; UACC-62 melanoma; LOX IMVI melanoma; SK-MEL-28 melanoma.
Experiment in all cases: NCI-60 one-dose screen, 48 h (100 = growth as untreated, 0 = no growth, -100 = all killed)
Holding throughout (details): 10 µM

The panel holds about 83,000 compounds, 20% with a hit somewhere; the sample as a whole holds those more often.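 Activity criterion: percent growth below 10, measured after cells in 96-well plates were exposed to a single compound concentration for 48 hours.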 Unmarked numbers belong to inactive results. The source made the active and inactive calls.

With `CCCN(CCC)CCCNC(=O)c1cc2c(-c3ccc(OC)c(OC)c3)nn(C)c2s1`, the growth is 24.7% in the assay on HCT-15 colon; 56.5% with HT29 colon; 22.7% in the assay on SNB-75 CNS; 35% with SNB-19 CNS; 9.87% (active) with U251 CNS; 16.1% with PC-3 prostate. In addition, the growth in the assay on SK-MEL-5 melanoma was -60.8% (active); with UACC-62 melanoma it was 14.1%; in the assay on LOX IMVI melanoma, 10.2%; with SK-MEL-28 melanoma it was 37.6%.
Regarding `COC(=O)c1cnc2c(c1)Oc1ccccc1-c1ccnn1-2`, the growth was 102% with HCT-15 colon; 90.3% with HT29 colon; 86.5% with SNB-75 CNS; 106% with SNB-19 CNS; 90.7% with U251 CNS; 94.3% in the assay with PC-3 prostate. In addition, the growth in the assay with SK-MEL-5 melanoma is 94.1%; in the assay on UACC-62 melanoma, 106%; in the assay with LOX IMVI melanoma it was 91.3%; in the assay with SK-MEL-28 melanoma it was 116%.
Take `COCCOC(=O)NC(=O)Nc1ccc(C(=O)c2ccc(Cl)cc2)cc1`: the growth is 20.9% in the assay on HCT-15 colon; 11.9% in the assay on HT29 colon; 6.4% (active) with SNB-75 CNS; 41.3% with SNB-19 CNS; 37.8% with U251 CNS; 32.1% in the assay on PC-3 prostate. In addition, the growth with SK-MEL-5 melanoma was 5.54% (active); in the assay on UACC-62 melanoma it was 25.8%; in the assay with LOX IMVI melanoma, 37.2%; with SK-MEL-28 melanoma it was 62.6%.
On to `CN(C)c1ccc2c(c1)OC(N)=C(C#N)C2c1ccc2c(c1)CCCN2C` (stereo not given), for which the growth in the assay on HCT-15 colon is 15.8%; in the assay with HT29 colon, 10.5%; with SNB-75 CNS, 42.7%; in the assay on SNB-19 CNS, 33.3%; in the assay with U251 CNS it was 19.5%; in the assay with PC-3 prostate it was 27.3%. Moreover, the growth with SK-MEL-5 melanoma is 21.4%; with UACC-62 melanoma, 34.4%; with LOX IMVI melanoma it was 42%; in the assay on SK-MEL-28 melanoma, 61.5%.
With `CCOC(=O)c1c(O)c2cc(-c3ccccc3)nc(OCC)c2c(=O)n1C`, the growth was 82.7% with HCT-15 colon; 107% in the assay on HT29 colon; 95.6% with SNB-75 CNS; 91.5% with SNB-19 CNS; 97.3% in the assay with U251 CNS; 14.3% in the assay on PC-3 prostate. Besides, the growth in the assay with SK-MEL-5 melanoma was 86.7%; in the assay on UACC-62 melanoma, 99.9%; in the assay on LOX IMVI melanoma it was 98.7%; in the assay on SK-MEL-28 melanoma, 84.8%.
Turning to `O=[N+]([O-])c1ccc(Br)o1`, the growth in the assay on HCT-15 colon is 105%; in the assay on HT29 colon, 95.8%; in the assay on SNB-75 CNS, 97.5%; in the assay with SNB-19 CNS, 107%; in the assay on U251 CNS, 103%; in the assay with PC-3 prostate, 98.8%. Further, the growth in the assay on SK-MEL-5 melanoma was 96.9%; in the assay on UACC-62 melanoma, 103%; in the assay on LOX IMVI melanoma, 93.9%; with SK-MEL-28 melanoma it was 104%.
Take `Cc1ccc(-c2cc(-c3cccc(Nc4ccnc5cc(Cl)ccc45)c3)nc3nc(N)[nH]c(=O)c23)cc1`: the growth in the assay on HCT-15 colon was 99.4%; with HT29 colon it was 97.5%; in the assay with SNB-75 CNS, 76.9%; in the assay with SNB-19 CNS, 84.8%; in the assay with U251 CNS it was 88.5%; in the assay with PC-3 prostate, 95.8%. Besides, the growth with SK-MEL-5 melanoma is 99%; in the assay on UACC-62 melanoma it was 97.7%; with LOX IMVI melanoma, 92.8%; with SK-MEL-28 melanoma, 110%.
With `Cn1c(=O)c2[nH]c(C(O)c3ccc(Cl)cc3)nc2n(C)c1=O` (stereo not given), the growth in the assay on HCT-15 colon was 102%; with HT29 colon, 105%; in the assay on SNB-75 CNS, 80.2%; in the assay on SNB-19 CNS, 95.8%; with U251 CNS, 99.5%; with PC-3 prostate, 87.9%. For the same compound, the growth was 107% in the assay with SK-MEL-5 melanoma, 93.6% with UACC-62 melanoma, 96.6% in the assay on LOX IMVI melanoma and 108% in the assay with SK-MEL-28 melanoma.
Take `O=C(O)CN1C(=O)C=CC1=O`: the growth in the assay on HCT-15 colon was 100%; with HT29 colon it was 104%; in the assay with SNB-75 CNS, 103%; in the assay with SNB-19 CNS it was 106%; in the assay with U251 CNS, 102%; in the assay with PC-3 prostate, 99.8%. Further, the growth in the assay on SK-MEL-5 melanoma is 101%; with UACC-62 melanoma, 103%; with LOX IMVI melanoma it was 102%; in the assay on SK-MEL-28 melanoma, 123%.
With `CCCCCCCCCCCC(=O)NCCCN(C)C`, the growth with HCT-15 colon was 93.8%; in the assay with HT29 colon, 65.5%; in the assay with SNB-75 CNS it was 75.2%; with SNB-19 CNS it was 102%; in the assay on U251 CNS, 75%; in the assay with PC-3 prostate, 75.5%. Also, the growth in the assay with SK-MEL-5 melanoma was 105%; with UACC-62 melanoma, 101%; in the assay with LOX IMVI melanoma it was 69%; with SK-MEL-28 melanoma, 91.9%.
As for `COc1ccc(C(=O)/C=C/c2cc(-c3ccc(OC)c(OC)c3)n[nH]2)cc1OC`, the growth is -68.1% (active) with HCT-15 colon; -61.1% (active) with HT29 colon; -0.863% (active) in the assay with SNB-75 CNS; 2.04% (active) with SNB-19 CNS; -94.5% (active) with U251 CNS; -36.2% (active) with PC-3 prostate. In addition, the growth in the assay with SK-MEL-5 melanoma was 4.15% (active); in the assay on UACC-62 melanoma, 16.3%; in the assay with LOX IMVI melanoma it was -86.8% (active); in the assay on SK-MEL-28 melanoma, -65.5% (active).
Turning to `COc1cccc2c1O/C(=C\c1ncc([N+](=O)[O-])n1C)C2=O`, the growth in the assay on HCT-15 colon is 5.88% (active); in the assay with HT29 colon, -20.7% (active); in the assay on SNB-75 CNS it was 39.2%; in the assay with SNB-19 CNS, -2.3% (active); in the assay with U251 CNS, -11.7% (active); in the assay with PC-3 prostate it was -21.2% (active). Besides, the growth was -92.4% (active) in the assay with SK-MEL-5 melanoma, -77.7% (active) with UACC-62 melanoma, -58.8% (active) with LOX IMVI melanoma and -25.4% (active) with SK-MEL-28 melanoma.
